# Several values for one entry are separate records, joined by “and”; a condition that tells them apart may be missing. Equal entries are not always repeated. Where two headings read alike, the source gives them in different places.
# Experiments:
# NEK6 = details: concentration: 1 μM, replicates: in singlicate, n = 1
# NEK7 = details: concentration: 1 μM, replicates: in singlicate; n = 1
# NEK9 = details: concentration: 1 μM, replicates: in singlicate, n = 1
# NIK = tested on: T1, NIK; details: concentration: 1 μM, replicates: in singlicate, n = 1
# T1 construct: gene MAP3K14
# NIM1 = tested on: T2, NIM1; details: concentration: 1 μM, replicates: in singlicate, n = 1
# T2 construct: gene MGC42105
# NLK = details: concentration: 1 μM, replicates: in singlicate, n = 1
# OSR1 = tested on: T3, OSR1; details: concentration: 1 μM, replicates: in singlicate, n = 1
# T3 construct: gene OXSR1
# PAK1 = details: concentration: 1 μM, replicates: in singlicate, n = 1
# PAK2 = details: concentration: 1 μM, replicates: in singlicate, n = 1
# PAK3 = details: concentration: 1 μM, replicates: in singlicate, n = 1
# PAK4 = details: concentration: 1 μM, replicates: in singlicate; n = 1
# PAK6 = details: concentration: 1 μM, replicates: in singlicate, n = 1
# PAK7 = details: concentration: 1 μM, replicates: in singlicate, n = 1
# PCTK1 = tested on: T4, PCTK1; details: concentration: 1 μM, replicates: in singlicate, n = 1
# T4 construct: gene CDK16
# PCTK2 = tested on: T5, PCTK2; details: concentration: 1 μM, replicates: in singlicate, n = 1
# T5 construct: gene CDK17
# PCTK3 = tested on: T6, PCTK3; details: concentration: 1 μM, replicates: in singlicate; n = 1
# T6 construct: gene CDK18
# PDGFRA = details: concentration: 1 μM, replicates: in singlicate; n = 1
# PDGFRB = details: concentration: 1 μM, replicates: in singlicate, n = 1
# PDPK1 = details: concentration: 1 μM, replicates: in singlicate; n = 1
# PFTAIRE2 = details: concentration: 1 μM, replicates: in singlicate, n = 1
# 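Further: KINOMEscan kinase panel screen.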
smiles,measurement,setting,value
Cc1nnc(-c2ccc(C)c(-c3ccc(C(=O)Nc4ccc(NS(C)(=O)=O)cc4)cc3)c2)o1 [GW702865],%Inh,NEK6,0%
same,%Inh,NEK7,0%
same,%Inh,NEK9,7%
same,%Inh,NIK,16%
same,%Inh,NIM1,19%
same,%Inh,NLK,0%
same,%Inh,OSR1,0%
same,%Inh,PAK1,10%
same,%Inh,PAK2,0%
same,%Inh,PAK3,0%
same,%Inh,PAK4,0%
same,%Inh,PAK6,0%
same,%Inh,PAK7,6%
same,%Inh,PCTK1,0%
same,%Inh,PCTK2,7%
same,%Inh,PCTK3,12%
same,%Inh,PDGFRA,9%
same,%Inh,PDGFRB,36%
same,%Inh,PDPK1,0%
same,%Inh,PFTAIRE2,3%
Cl.Oc1cccc(Nc2ccnc3cc(-c4ccncc4)ccc23)c1 [GW494601],%Inh,NEK6,0%
same,%Inh,NEK7,0%
same,%Inh,NEK9,0%
same,%Inh,NIK,30%
same,%Inh,NIM1,0%
same,%Inh,NLK,66%
same,%Inh,OSR1,0%
same,%Inh,PAK1,0%
same,%Inh,PAK2,0%
same,%Inh,PAK3,33%
same,%Inh,PAK4,0%
same,%Inh,PAK6,0%
same,%Inh,PAK7,14%
same,%Inh,PCTK1,0%
same,%Inh,PCTK2,0%
same,%Inh,PCTK3,18%
same,%Inh,PDGFRA,98.5%
same,%Inh,PDGFRB,99.5%
same,%Inh,PDPK1,0%
same,%Inh,PFTAIRE2,2%
CC(C)(CN)c1nc(-c2ccc(Cl)c(O)c2)c(-c2ccncc2)[nH]1.O=C(O)C(F)(F)F [SB-477794],%Inh,NEK6; 1 µM,0% and 2%
same,%Inh,NEK7,0%
same,%Inh,NEK9; 1 µM,0% and 11%
same,%Inh,NIK; 1 µM,0% and 3%
same,%Inh,NIM1; 1 µM,4% and 0%
same,%Inh,NLK; 1 µM,98.1% and 98.4%
same,%Inh,OSR1; 1 µM,4% and 0%
same,%Inh,PAK1; 1 µM,23% and 11%
same,%Inh,PAK2; 1 µM,1% and 0%
same,%Inh,PAK3; 1 µM,35% and 39%
same,%Inh,PAK4,0%
same,%Inh,PAK6; 1 µM,10% and 0%
same,%Inh,PAK7; 1 µM,21% and 25%
same,%Inh,PCTK1; 1 µM,4% and 0%
same,%Inh,PCTK2; 1 µM,99.7% and 0%
same,%Inh,PCTK3,0%
same,%Inh,PDGFRA,59%
same,%Inh,PDGFRB; 1 µM,99.5% and 98.1%
same,%Inh,PDPK1,0%
same,%Inh,PFTAIRE2; 1 µM,14% and 7%
O=c1cc(N2CCOCC2)nc2n(Cc3cccc(Cl)c3Cl)c(C3CC3)nn12 [GSK2358994],%Inh,NEK6,8%
same,%Inh,NEK7,21%
same,%Inh,NEK9,0%
same,%Inh,NIK,0%
same,%Inh,NIM1,0%
same,%Inh,NLK,22%
same,%Inh,OSR1,0%
same,%Inh,PAK1,16%
same,%Inh,PAK2,0%
same,%Inh,PAK3,0%
same,%Inh,PAK4,0%
same,%Inh,PAK6,13%
same,%Inh,PAK7,0%
same,%Inh,PCTK1,0%
same,%Inh,PCTK2,0%
same,%Inh,PCTK3,3%
same,%Inh,PDGFRA,0%
same,%Inh,PDGFRB,2%
same,%Inh,PDPK1,14%
same,%Inh,PFTAIRE2,0%
O=C1NC(=O)C(N2CCc3ccccc32)=C1c1cccc(Cl)c1 [SB-408010],%Inh,NEK6,9%
same,%Inh,NEK7,0%
same,%Inh,NEK9,0%
same,%Inh,NIK,0%
same,%Inh,NIM1,0%
same,%Inh,NLK,12%
same,%Inh,OSR1,0%
same,%Inh,PAK1,9%
same,%Inh,PAK2,44%
same,%Inh,PAK3,0%
same,%Inh,PAK4,13%
same,%Inh,PAK6,13%
same,%Inh,PAK7,6%
same,%Inh,PCTK1,0%
same,%Inh,PCTK2,0%
same,%Inh,PCTK3,16%
same,%Inh,PDGFRA,9%
same,%Inh,PDGFRB,5%
same,%Inh,PDPK1,0%
same,%Inh,PFTAIRE2,0%
Fc1ccc(-c2ncn(CCCN3CCOCC3)c2-c2ccccn2)cc1 [SB-211742],%Inh,NEK6,15%
same,%Inh,NEK7,0%
same,%Inh,NEK9,0%
same,%Inh,NIK,0%
same,%Inh,NIM1,0%
same,%Inh,NLK,0%
same,%Inh,OSR1,0%
same,%Inh,PAK1,0%
same,%Inh,PAK2,0%
same,%Inh,PAK3,0%
same,%Inh,PAK4,0%
same,%Inh,PAK6,8%
same,%Inh,PAK7,0%
same,%Inh,PCTK1,0%
same,%Inh,PCTK2,2%
same,%Inh,PCTK3,0%
same,%Inh,PDGFRA,0%
same,%Inh,PDGFRB,0%
same,%Inh,PDPK1,0%
same,%Inh,PFTAIRE2,20%
CNc1ncnc2[nH]ncc12 [SKF-18355],%Inh,NEK6,0%
same,%Inh,NEK7,0%
same,%Inh,NEK9,0%
same,%Inh,NIK,31%
same,%Inh,NIM1,21%
same,%Inh,NLK,0%
same,%Inh,OSR1,0%
same,%Inh,PAK1,0%
same,%Inh,PAK2,43%
same,%Inh,PAK3,0%
same,%Inh,PAK4,0%
same,%Inh,PAK6,0%
same,%Inh,PAK7,0%
same,%Inh,PCTK1,0%
same,%Inh,PCTK2,0%
same,%Inh,PCTK3,0%
same,%Inh,PDGFRA,0%
same,%Inh,PDGFRB,0%
same,%Inh,PDPK1,0%
same,%Inh,PFTAIRE2,12%
Nc1nc(-c2ccc3c(N)n[nH]c3c2)cc(N2CCCC2)n1 [GSK2227430],%Inh,NEK6,0%
same,%Inh,NEK7,0%
same,%Inh,NEK9,6%
same,%Inh,NIK,0%
same,%Inh,NIM1,0%
same,%Inh,NLK,0%
same,%Inh,OSR1,7%
same,%Inh,PAK1,13%
same,%Inh,PAK2,12%
same,%Inh,PAK3,0%
same,%Inh,PAK4,0%
same,%Inh,PAK6,0%
same,%Inh,PAK7,5%
same,%Inh,PCTK1,0%
same,%Inh,PCTK2,0%
same,%Inh,PCTK3,0%
same,%Inh,PDGFRA,0%
same,%Inh,PDGFRB,18%
same,%Inh,PDPK1,67%
same,%Inh,PFTAIRE2,6%
COc1ccc(Nc2nccc(N3CCC(NC(=O)Nc4cccc(C(C)=O)c4)C3)n2)cc1 (stereo not drawn) [GSK1379731],%Inh,NEK6,0%
same,%Inh,NEK7,0%
same,%Inh,NEK9,0%
same,%Inh,NIK,2%
same,%Inh,NIM1,12%
same,%Inh,NLK,0%
same,%Inh,OSR1,16%
same,%Inh,PAK1,0%
same,%Inh,PAK2,6%
same,%Inh,PAK3,0%
same,%Inh,PAK4,0%
same,%Inh,PAK6,13%
same,%Inh,PAK7,0%
same,%Inh,PCTK1,9%
same,%Inh,PCTK2,0%
same,%Inh,PCTK3,18%
same,%Inh,PDGFRA,0%
same,%Inh,PDGFRB,38%
same,%Inh,PDPK1,7%
same,%Inh,PFTAIRE2,9%
COCCNC(=O)c1ccc(-c2cc(C(=O)NC3CC3)cc(F)c2C)cc1 [GW868318],%Inh,NEK6,22%
same,%Inh,NEK7,0%
same,%Inh,NEK9,0%
same,%Inh,NIK,48%
same,%Inh,NIM1,59%
same,%Inh,NLK,11%
same,%Inh,OSR1,30%
same,%Inh,PAK1,20%
same,%Inh,PAK2,49%
same,%Inh,PAK3,27%
same,%Inh,PAK4,20%
same,%Inh,PAK6,18%
same,%Inh,PAK7,24%
same,%Inh,PCTK1,8%
same,%Inh,PCTK2,0%
same,%Inh,PCTK3,20%
same,%Inh,PDGFRA,32%
same,%Inh,PDGFRB,51%
same,%Inh,PDPK1,8%
same,%Inh,PFTAIRE2,0%
N#Cc1ccc(-c2cc(-c3c[nH]nc3-c3ccccn3)ccn2)cc1 [GW693028],%Inh,NEK6,0%
same,%Inh,NEK7,0%
same,%Inh,NEK9,0%
same,%Inh,NIK,18%
same,%Inh,NIM1,35%
same,%Inh,NLK,16%
same,%Inh,OSR1,4%
same,%Inh,PAK1,8%
same,%Inh,PAK2,9%
same,%Inh,PAK3,0%
same,%Inh,PAK4,0%
same,%Inh,PAK6,0%
same,%Inh,PAK7,11%
same,%Inh,PCTK1,0%
same,%Inh,PCTK2,0%
same,%Inh,PCTK3,33%
same,%Inh,PDGFRA,0%
same,%Inh,PDGFRB,7%
same,%Inh,PDPK1,0%
same,%Inh,PFTAIRE2,0%
COc1ccc(Nc2nccc(N3CCC(NC(=O)Nc4cc(C)ccc4C)C3)n2)cc1 (stereo not drawn) [GSK1379741],%Inh,NEK6,0%
same,%Inh,NEK7,0%
same,%Inh,NEK9,9%
same,%Inh,NIK,7%
same,%Inh,NIM1,7%
same,%Inh,NLK,35%
same,%Inh,OSR1,1%
same,%Inh,PAK1,7%
same,%Inh,PAK2,0%
same,%Inh,PAK3,0%
same,%Inh,PAK4,0%
same,%Inh,PAK6,0%
same,%Inh,PAK7,0%
same,%Inh,PCTK1,3%
same,%Inh,PCTK2,9%
same,%Inh,PCTK3,6%
same,%Inh,PDGFRA,0%
same,%Inh,PDGFRB,2%
same,%Inh,PDPK1,0%
same,%Inh,PFTAIRE2,13%
COc1cc2c(cc1OCCN1CCN(C)CC1)ncc1c3ccc(C#N)cc3[nH]c21,%Inh,NEK6,7%
same,%Inh,NEK7,0%
same,%Inh,NEK9,0%
same,%Inh,NIK,76%
same,%Inh,NIM1,64%
same,%Inh,NLK,0%
same,%Inh,OSR1,0%
same,%Inh,PAK1,24%
same,%Inh,PAK2,39%
same,%Inh,PAK3,0%
same,%Inh,PAK4,7%
same,%Inh,PAK6,18%
same,%Inh,PAK7,4%
same,%Inh,PCTK1,0%
same,%Inh,PCTK2,12%
same,%Inh,PCTK3,4%
same,%Inh,PDGFRA,97.7%
same,%Inh,PDGFRB,94.7%
same,%Inh,PDPK1,0%
same,%Inh,PFTAIRE2,58%
NS(=O)(=O)c1cccc(-c2ccc3ncc(N4CCOCC4)nc3c2)c1 [GSK1535721],%Inh,NEK6,0%
same,%Inh,NEK7,0%
same,%Inh,NEK9,0%
same,%Inh,NIK,0%
same,%Inh,NIM1,0%
same,%Inh,NLK,8%
same,%Inh,OSR1,0%
same,%Inh,PAK1,17%
same,%Inh,PAK2,0%
same,%Inh,PAK3,0%
same,%Inh,PAK4,5%
same,%Inh,PAK6,0%
same,%Inh,PAK7,26%
same,%Inh,PCTK1,0%
same,%Inh,PCTK2,18%
same,%Inh,PCTK3,0%
same,%Inh,PDGFRA,21%
same,%Inh,PDGFRB,21%
same,%Inh,PDPK1,0%
same,%Inh,PFTAIRE2,5%
CCCCCc1nc2c(N)ncnc2n1CCCCC [SKF-97255],%Inh,NEK6,2%
same,%Inh,NEK7,0%
same,%Inh,NEK9,0%
same,%Inh,NIK,0%
same,%Inh,NIM1,27%
same,%Inh,NLK,0%
same,%Inh,OSR1,0%
same,%Inh,PAK1,12%
same,%Inh,PAK2,67%
same,%Inh,PAK3,4%
same,%Inh,PAK4,6%
same,%Inh,PAK6,0%
same,%Inh,PAK7,0%
same,%Inh,PCTK1,0%
same,%Inh,PCTK2,0%
same,%Inh,PCTK3,0%
same,%Inh,PDGFRA,0%
same,%Inh,PDGFRB,73%
same,%Inh,PDPK1,0%
same,%Inh,PFTAIRE2,0%
